This passage reports inhibition results from PubChem BioAssay AID1903 (Southern Research Specialized Biocontainment Screening …, 2009).

Hit rate of the full screen: of about 310,000 compounds, about 1,200 (0.39%) were called active. Not all results are given here. Entries with a potency or affinity are not part of this list. Unmarked numbers belong to inactive results. How the calls were made is not given here.

Large T antigen (Simian virus 40), sequence (P03070 whole entry, looked up): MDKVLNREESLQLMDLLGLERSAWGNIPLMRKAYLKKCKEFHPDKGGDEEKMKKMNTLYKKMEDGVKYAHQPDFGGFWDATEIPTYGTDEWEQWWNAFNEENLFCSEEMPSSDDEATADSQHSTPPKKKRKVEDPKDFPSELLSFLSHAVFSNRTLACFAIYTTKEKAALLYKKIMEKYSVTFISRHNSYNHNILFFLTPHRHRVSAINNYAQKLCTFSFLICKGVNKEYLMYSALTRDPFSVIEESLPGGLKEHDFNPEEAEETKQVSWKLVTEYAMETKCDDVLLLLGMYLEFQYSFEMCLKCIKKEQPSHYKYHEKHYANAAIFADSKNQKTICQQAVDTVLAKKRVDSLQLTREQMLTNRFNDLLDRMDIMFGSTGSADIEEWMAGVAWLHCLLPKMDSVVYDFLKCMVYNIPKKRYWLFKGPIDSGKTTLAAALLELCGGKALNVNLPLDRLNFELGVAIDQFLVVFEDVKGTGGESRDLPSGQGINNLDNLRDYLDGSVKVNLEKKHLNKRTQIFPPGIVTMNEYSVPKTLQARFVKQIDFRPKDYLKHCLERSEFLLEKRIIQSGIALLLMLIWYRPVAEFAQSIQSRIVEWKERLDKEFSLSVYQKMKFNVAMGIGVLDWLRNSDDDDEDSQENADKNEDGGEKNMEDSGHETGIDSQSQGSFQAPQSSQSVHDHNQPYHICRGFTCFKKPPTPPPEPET

This test concerns the target Large T antigen (Simian virus 40) (UniProt P03070). The experiment in a line: TAg ATPase/helicase activity blockers – biochemical (AID 1903). Particulars: SV40 large T antigen ATPase/helicase inhibition assay; at 20 µM; hits give high values.
In general, inhibition refers to the drop in the measured response relative to a control, in per cent. For the molecule `Cc1cccc(NC(=O)CN2C(=O)N/C(=C\c3cccn3-c3cccc(C(=O)O)c3)C2=O)c1`, the inhibition was 3.89%.
To `Cc1ccc(-n2cccc2/C=C2/NC(=O)N(CC(=O)Nc3cccc(C)c3)C2=O)cc1` belongs 10.3%; to `COC(=O)C1CCN(Cc2ccc(C)cc2)CC1`, 3.14%.
Take `N#C/C(=C/Nc1ccccc1F)S(=O)(=O)c1ccc(Cl)cc1`: the inhibition was -5.3%.
The value for `COc1ccc(-c2cnnn2-c2ccc(NC(=O)/C=C/c3ccc(OC)c(OC)c3)cc2)cc1` was 4.37%.
To `CC(Oc1ccc(Cl)cc1Cl)C(=O)NCCCN(C)C` (configuration not stated) belongs 13.2%.
Turning to `O=C(O)c1ccc(-c2ccc(OS(=O)(=O)c3ccccc3F)cc2)cc1`, the inhibition is -2.26%.
The value for `O=C(O)Cc1ccc(O)c(F)c1` was 11.8%.
In the case of `CC(=O)Nc1ccc(S(=O)(=O)N2CCN(Cc3cccnc3)CC2)cc1`, the inhibition is 0.357%.
The value for `Cc1scc(C(=O)NNC(=S)NCC2CCCO2)c1-c1ccccc1` (configuration not stated) was 11.4%; that for `CN=c1scc(C)n1/N=C/c1ccc2c(c1)OCO2` was 11.5%.
The value for `CCN=c1scc(-c2ccco2)n1/N=C/c1ccc(OC)c(O)c1` was 19.6%.
The value for `CN=c1scc(C)n1/N=C/c1ccc(O)c(O)c1O` was 7.3%; that for `CN=c1scc(-c2cccs2)n1/N=C/c1ccccc1O` was 6.26%.
For the molecule `CCN=c1scc(-c2ccco2)n1/N=C/c1ccc(O)cc1`, the inhibition was 11.2%.
The value for `Cc1nnc(C)n1/N=C/c1ccc(O)cc1` was -1.45%; that for `CC1Oc2ccccc2N(CC(=O)N2CCCC2)C1=O` (configuration not stated) was 2.95%.
To `O=C1Cn2c(nc3ccccc32)N1c1ccccc1F` belongs 5.32%; to `Cc1cc[n+](CC(=O)Nc2ccccc2)cc1`, -1.49%.
Take `COc1ccc(Nc2nc(N)c([N+](=O)[O-])c(NCc3ccccc3)n2)cc1`: the inhibition was 2.61%.
Take `CCCC12CN(C(=O)c3ccc(OC)cc3)CC(C)(CN(C(=O)c3ccc(OC)cc3)C1)C2=O`: the inhibition was 14.8%.
In the case of `COc1ccc(CONc2ncnc3nonc23)cc1[N+](=O)[O-]`, the inhibition was 24.5%.
To `O=c1c(O)c(-c2cc(O)c(O)c(O)c2)oc2cc(O)cc(O)c12` belongs 14.3%.
The value for `O=c1cc(-c2ccc(O)cc2)oc2cc(O)cc(O)c12` was 5.06%; that for `O=c1c(O)c(-c2ccc(O)cc2)oc2cc(O)cc(O)c12` was 2.71%; that for `O=c1cc(-c2ccccc2)oc2cc(O)cc(O)c12` was 3.39%.
The value for `Cc1cccc(/C=C2\CCC(C3CCCC3)C2=O)c1` (configuration not stated) was 1.68%.
For `CCN(CC)C(=O)c1cc(Cl)ccn1`, the inhibition was -2.78%.
The value for `O=C(NCC1CCCO1)c1cc(S(=O)(=O)Nc2ccc(Br)cc2)ccc1Cl` (configuration not stated) was -4.53%.
Take `COC(=O)C1C(=O)NC(SC)=C(C#N)C1c1ccccc1F` (configuration not stated): the inhibition is 10.2%.
To `CCOC(=O)C1C(=O)NC(SC)=C(C#N)C1c1ccccc1F` (configuration not stated) belongs 13.4%.
The value for `COc1ccccc1/C=C(/C(=O)OCC(=O)Nc1cc(C)ccc1C)c1ccccc1` was 5.11%.
The value for `CCOC(=O)C(=CNc1ccc(NC2=NCC(C)S2)cc1)C(=O)OCC` (configuration not stated) was 12%; that for `CC1CN=C(Nc2cccc(S(=O)(=O)N(C)C)c2)S1` (configuration not stated) was 21.1%.
For `Cc1cccc2cc3c(nc12)-c1ccccc1C3=O`, the inhibition was 7.99%.
The value for `Cc1ccc(Cl)c(OC(=O)C2CSC3(C)CCC(=O)N23)c1` (configuration not stated) was 28%; that for `CC(C)Sc1nc2ccccc2n1CC(=O)NCc1ccc2c(c1)OCO2` was 10.4%; that for `O=C(c1cnn(-c2ccccc2)c1)c1ccccc1O` was -1.98%.
Regarding `O=C(O)/C=C/c1cnn(-c2ccccc2)c1`, the inhibition was 6.6%.
`CCN(CC)S(=O)(=O)c1ccc(N=Nc2c(N)[nH]c(=O)[nH]c2=O)cc1`: the inhibition was 12.4%.
On to `O=C(CCn1c(=S)[nH]c2ccccc2c1=O)NCCc1ccc(Cl)cc1`, for which the inhibition was 7.2%.
The value for `O=C(CCn1c(=S)[nH]c2ccccc2c1=O)NCCc1ccccc1` was 4.97%.
The value for `CC(=O)NC(CC(=O)N1CCCC1)c1ccccc1` (configuration not stated) was 21.8%.
The value for `O=C(NCc1ccc2c(c1)OCO2)c1ccc2c(c1)S(=O)(=O)c1ccccc1C2=O` was 0.8%.
With `Cn1c(=O)oc2cc(S(=O)(=O)NC3CCCCCCC3)ccc21`, the inhibition was -1.85%.
With `Cn1c(=O)oc2cc(S(=O)(=O)NC3CCCCC3)ccc21`, the inhibition is -17.1%.
Regarding `CCCCC(=O)Nc1ccc(C(=O)NCCc2ccc(S(N)(=O)=O)cc2)cc1`, the inhibition was 1.78%.
`N=c1c2c(ncn1Cc1ccco1)Oc1cc(O)ccc1C2c1ccccc1` (configuration not stated): the inhibition was 26.2%.
The value for `O=C1NN(c2ccccc2)C(=O)/C1=C\c1ccccc1` was 17.5%; that for `O=C1NN(c2ccccc2)C(=O)/C1=C/c1cccs1` was 28.5%; that for `COc1ccc(-c2nc(CS(=O)(=O)CC(=O)NCCCc3ccccc3)c(C)o2)cc1` was -0.82%.
To `O=C(OCC(=O)N1CCCc2ccccc21)c1cc(S(=O)(=O)N2CCOCC2)ccc1Cl` belongs 15.5%; to `O=C(COc1ccc2ccccc2c1Br)NCc1ccccn1`, 9.07%.
With `CCN(CC)S(=O)(=O)c1cc(NS(=O)(=O)c2cccc(Cl)c2)ccc1C`, the inhibition is 2.93%.
To `Cc1ccc(S(=O)(=O)Nc2ccc(N(C)C)cc2)cc1` belongs 37.5%; to `CN(C)c1ccc(S(=O)(=O)c2ccc(Cl)cc2)cc1`, 1.2%; to `Cc1cccc(C)c1NS(=O)(=O)c1cc2c3c(c1)CC(=O)N3CCC2`, -3.87%.
The value for `CN(C)c1ccc(NS(=O)(=O)c2cc(Cl)ccc2Cl)cc1` was 25.6%; that for `Cc1ccc(NS(=O)(=O)c2cc3c4c(c2)CC(=O)N4CCC3)cc1C` was 7.5%; that for `O=C(CN1C(=O)C(=O)N(Cc2ccco2)C1=O)c1c[nH]c2ccccc12` was 28.3%.
The value for `C=CCc1ccc(OCCOCCOc2ccccc2[N+](=O)[O-])c(OC)c1` was -1.8%; that for `C=CCOc1ccc(C2c3c(oc4ccccc4c3=O)C(=O)N2CCCN2CCOCC2)cc1` (configuration not stated) was 10.1%.
